Source: article PMC4336329 (PLoS ONE, 2015)
The campaign covered roughly 310,000 compounds. About 2,200 (0.71%) showed an effect of 50% or more. The effect is printed as a negative number. The full list was thinned out, with strong results kept by preference.

biological target: human ether-à-go-go-related gene (hERG) potassium channel (human, UniProt Q12809); assay: primary screen, population patch clamp on CHO cells stably expressing hERG; higher = less effect of the substance
Sequence (Q12809 whole entry, looked up): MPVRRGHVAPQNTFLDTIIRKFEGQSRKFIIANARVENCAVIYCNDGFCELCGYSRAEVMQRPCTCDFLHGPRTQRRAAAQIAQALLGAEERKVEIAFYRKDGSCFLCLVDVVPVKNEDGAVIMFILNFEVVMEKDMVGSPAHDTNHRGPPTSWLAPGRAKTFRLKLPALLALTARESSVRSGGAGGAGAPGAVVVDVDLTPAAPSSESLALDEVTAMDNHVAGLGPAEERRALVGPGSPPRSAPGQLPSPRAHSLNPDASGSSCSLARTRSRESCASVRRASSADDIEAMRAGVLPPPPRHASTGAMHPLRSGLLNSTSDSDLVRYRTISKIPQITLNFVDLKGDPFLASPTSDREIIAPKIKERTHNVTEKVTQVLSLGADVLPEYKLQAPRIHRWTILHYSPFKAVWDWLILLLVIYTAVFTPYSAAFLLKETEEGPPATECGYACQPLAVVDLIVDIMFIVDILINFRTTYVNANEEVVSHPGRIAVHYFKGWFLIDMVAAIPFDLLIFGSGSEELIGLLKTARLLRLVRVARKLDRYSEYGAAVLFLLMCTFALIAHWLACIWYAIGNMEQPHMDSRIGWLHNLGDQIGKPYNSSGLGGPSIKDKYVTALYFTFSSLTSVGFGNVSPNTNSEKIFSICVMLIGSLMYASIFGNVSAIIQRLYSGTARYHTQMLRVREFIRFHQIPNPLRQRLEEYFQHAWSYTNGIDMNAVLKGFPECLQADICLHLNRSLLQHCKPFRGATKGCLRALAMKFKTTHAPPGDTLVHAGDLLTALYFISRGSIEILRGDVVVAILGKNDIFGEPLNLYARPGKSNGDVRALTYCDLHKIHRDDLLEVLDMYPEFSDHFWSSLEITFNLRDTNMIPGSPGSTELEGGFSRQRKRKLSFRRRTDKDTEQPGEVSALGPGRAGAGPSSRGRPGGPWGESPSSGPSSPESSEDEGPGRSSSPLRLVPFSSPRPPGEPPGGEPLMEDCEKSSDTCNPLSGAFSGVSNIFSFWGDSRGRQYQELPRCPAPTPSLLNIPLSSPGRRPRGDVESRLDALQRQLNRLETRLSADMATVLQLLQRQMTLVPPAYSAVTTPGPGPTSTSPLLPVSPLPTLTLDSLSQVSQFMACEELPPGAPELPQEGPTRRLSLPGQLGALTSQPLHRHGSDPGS

SMILES | hERG current change (%, negative = inhibition) at 1uM
COc1ccc(N2CCN(CCCNC(=O)c3ccc(CS(=O)(=O)c4ccc(Cl)cc4)o3)CC2)cc1 | -71.2%
CCCn1c(SCC(=O)Nc2ccccc2OC)nnc1-c1ccco1 | -18.2%
COc1ccc(Nc2nc3ccccc3n2C)cc1 | 13.1%
CS(=O)(=O)N1CCc2cc(-c3csc(NC(=O)Cc4cccs4)n3)ccc21 | -5%
Cc1ccsc1C(=O)C1CCCN(Cc2ccc(-n3cccn3)cc2)C1 (stereo not shown) | -3.18%
C=CCn1c(COc2ccc(Cl)cc2)nnc1SCC(=O)c1c(N)n(C)c(=O)n(C)c1=O | 10.5%
CCn1c(=S)sc2c(=O)[nH]c(C)nc21 | 13.5%
CCOC(=O)c1c(NC(=O)C2C3C=CC(C3)C2C(=O)O)sc2c1CCC(CC)C2 (stereo not shown) | 14%
O=[N+]([O-])c1ccc(OCC(O)CN(C2CCCCC2)C2CCCCC2)cc1 (stereo not shown) | -80.4%
Cc1ccc(NC(=O)CN2CCC(C(=O)c3ccc(F)cc3)CC2)cc1 | -50.1%
Cc1ccccc1CN1C[C@@H]2C[C@@H](c3cn[nH]c3-c3ccc(F)cc3)N3CCC[C@@]23C1=O | -12.9%
COCc1cc(CN2CCN(Cc3ccsc3)C(CCO)C2)ccc1OC (stereo not shown) | -56.6%
Cc1ccc(Cn2c(=N)c(C(=O)NCC3CCCO3)cc3c(=O)n4cccc(C)c4nc32)cc1 (stereo not shown) | -85.9%
Cc1ccc(-c2cc(C(=O)N3CCCCCC3)no2)cc1 | 10%
CC1CN(C(=O)COc2ccc3c(-c4ccccc4)cc(=O)oc3c2)CC(C)O1 (stereo not shown) | 10.8%
CCOc1ccc(NC(=O)CN2CCN(CC(=O)Nc3ccc(C(=O)OC)cc3)CC2)cc1 | -48%
Fc1ccc(NC(=S)Nc2ccc(F)c(Cl)c2)cc1Cl | 7.52%
CCOC(=O)C1CCN(CC(=O)c2ccc(O)c(C)c2O)CC1 | 12.3%
CC(=O)Nc1ccc(NC(=O)C(C)Sc2n[nH]c(-c3ccc(C)cc3)n2)cc1 (stereo not shown) | 8.42%
COC(=O)Cc1c(O)ccn(Cc2ccccc2OC)c1=O | 10.5%

SMILES | hERG current change (%, negative = inhibition) at 1uM
Cc1ccc(-n2c(=O)cc(N3CC(C)OC(C)C3)[nH]c2=O)cc1 (stereo not shown) | 10.6%
Cc1oc(-c2cccc(Cl)c2)nc1CN1CCC(C(=O)NCCCN2CC(C)CC(C)C2)CC1 (stereo not shown) | 13.9%
O=C(Nc1ccccc1N1CCOCC1)c1cccc([N+](=O)[O-])c1 | 2.37%
CCN1CCN(c2nc(Nc3ccc(OC)cc3)nc(N)c2[N+](=O)[O-])CC1 | 1.06%
CCCCN(C)CCN1C(=O)C2C(C(=O)Nc3ccc(Cl)cc3)C3C=CC2(O3)C1C(=O)NC1CCCCC1 (stereo not shown) | -60.5%
O=C(CCC1CCN(C(=O)c2ccco2)CC1)NCc1ccc(F)cc1 | -62%
CC(=O)Oc1ccc(/C(C)=N/N2CCN(Cc3ccc(C)cc3)CC2)cc1 | -69.8%
COC(=O)c1[nH]c2ccc(Br)cc2c1NC(=O)CN1CCCc2ccccc21 | 8.7%
CCOC(=O)C1(Cc2cccc(OC)c2)CCN(Cc2ccc(C)s2)CC1 | -53.1%
COc1ccc(-n2cc(CNC3CCOCC3)c(-c3cccc(F)c3)n2)cc1 | -1.28%
COc1ccc(/C=N/NC(=O)c2cccc(Br)c2)cc1CN1CCOCC1 | -38.5%
O=C(N/C(=C/c1ccc(F)cc1)C(=O)N1CCCC1)c1ccccc1 | 25.3%
Cc1ccc2nc3c(cc(C(=O)NCCc4ccccc4)c(=N)n3CC3CCCO3)c(=O)n2c1 (stereo not shown) | -84%
S=C(Nc1ccc(Cl)cc1Cl)N1CCN(c2ccccn2)CC1 | 12.7%
CC(Cc1ccccc1Sc1ccc(O)cc1)N(C)C.CCO.Cl (stereo not shown) | -73.1%
CCOc1ccc(CN2CCN(CCCc3ccccc3)CC2CCO)cc1 (stereo not shown) | -80.9%
Brc1ccc(-[n+]2c(-c3ccccc3)cc(-c3ccccc3)cc2-c2ccccc2)cc1.[O-][Cl+3]([O-])([O-])[O-] | -18.7%
CCN(CC(=O)NCc1ccc(F)cc1)C(=O)c1ccc(Cl)cc1 | -2.66%
CCN(CC)CCN(Cc1cc2cc(C)ccc2[nH]c1=O)C(=O)Nc1ccccc1OC | -22.2%
CCCOC(=O)c1ccc(NC(=O)CN(C)Cc2cccs2)cc1 | 11.8%

SMILES | hERG current change (%, negative = inhibition) at 1uM
COc1ccc2nc3sc(C(=O)N4CCN(C)CC4)cc3cc2c1 | -12%
COc1cc(NC(=O)C(C)Oc2ccccc2)c(C(=O)O)cc1OC (stereo not shown) | 9.7%
CCS(=O)(=O)NCCCc1ccccc1 | -5.33%
COc1ccc(OC)c(C2C(C(N)=O)=C(C)Nc3nc(CCCO)nn32)c1 (stereo not shown) | 15.5%
Cc1ccc(NC(=S)NNC(=O)Cn2nc(C(F)F)cc2C(F)F)cc1 | 13.6%
NC(=O)c1c(NC(=O)Cn2cc([N+](=O)[O-])cn2)sc2c1CCCC2 | 2.68%
Cc1ccc(S(=O)(=O)Cn2nnnc2C(CC(C)C)N2CCN(C(=O)c3ccco3)CC2)cc1.Cl (stereo not shown) | 7.63%
O=C(CN1CCN(c2ccc(F)cc2)CC1)Nc1ccc2c(c1)OCCO2 | 14.1%
CC(Nc1nc(N2CCCCC2)nc2ccccc12)c1ccccc1 (stereo not shown) | -14.4%
CN1CCN(C(=O)/C(=C/c2ccc(F)cc2)c2ccsc2)CC1.Cl | -52.8%
CCNc1nc2nc3ccc(C)cn3c(=O)c2cc1C(=O)NCC1CCCO1 (stereo not shown) | -31.2%
COC(=O)c1sc(S(=O)(=O)N2CCC(C(N)=O)CC2)c(C(=O)OC)c1C | -10.8%
CCOC(=O)C1(CCOc2ccccc2)CCN(Cc2ccc(OCCO)cc2)CC1 | -85.1%
Cc1ccc(NS(=O)(=O)c2ccccc2Cl)c2c1CC(C)(C)O2 | 6.77%
O=C(NC1CCCN(C2Cc3ccccc3C2)C1)c1ccc(F)cc1Cl (stereo not shown) | -72.9%
Cc1oc(-c2ccc(Cl)cc2)nc1CN1CCC(C(=O)N2CCN(Cc3ccccc3)CC2)CC1 | -48.1%
Cc1cc2oc(=O)cc(CN3CCC(C)CC3)c2cc1C | 12.8%
CCOC(=O)N1CCN(C(=O)COC(=O)c2ccc(O)cc2O)CC1 | 16.8%
